The values that follow come from PubChem BioAssay (NCATS).

Values joined by “and” are separate entries in the source; they are usually repeats but may differ in a detail not shown here. Equal entries are not always repeated. Results filed as inconclusive are left out. Some structures have more than one record in an assay (separate samples or runs), and their calls can disagree. Active and inactive are the calls of the source. The call rests on the fitted dose curve; in most records, active means well fitted curve in the direction sought with a large enough effect; inconclusive means small, poorly fitted or top-dose-only effect, or another doubt; inactive means no such curve, though single readings can be large; an effect the other way counts as inactive or inconclusive.

In assay [1] the target is Glutathione peroxidase 1 (Homo sapiens) (UniProt P07203). The assay can be described thus: Primary qHTS Assay for Inhibitors of Recombinant Selenoprotein Glutathione Peroxidase 1 (GPX1) (AID 1845191). Further: nearly all actives have a fitted effect of over 65% in size. The settings on record: recombinant GPX1, GR-coupled NADPH fluorescence, 15 min; series mostly up to 48.8 µM. The procedure, abridged: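 Recombinant GPX1 (10 nM final) was preincubated with compound for 30 min at room temperature, then reacted with 1 mM GSH, 0.5 mM CHP, 0.5 mM NADPH and 100 nM glutathione reductase; NADPH fluorescence (340/450 nm) was read at 0 and 15 min.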
(In qHTS, concentration-response curves come from the screen itself.)

For assay [2], the target named is Phospholipid hydroperoxide glutathione peroxidase GPX4 (Homo sapiens) (UniProt P36969). The assay can be described thus: Primary qHTS Assay for Inhibitors of Recombinant Selenoprotein Glutathione Peroxidase 4 (GPX4) (AID 1845192). Further: nearly all actives have a fitted effect of over 65% in size. Further: potency means the concentration at half of the fitted maximal effect. The following applies: recombinant GPX4, GR-coupled NADPH fluorescence, 15 min; series mostly up to 50 µM. The procedure, abridged:
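GR-coupled readout: 100 nM GR, 1 mM GSH, 0.5 mM NADPH; NADPH fluorescence (ex 340/em 450 nm) read at t=0 and after 15 min RT. GPX4 200 nM, preincubated 30 min with compound; substrate 0.5 mM CHP.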

Assay [3] addresses Luciferin 4-monooxygenase (Photinus pyralis) (UniProt P08659). The experiment in a line: Primary firefly luciferase (FLuc) qHTS assay for identification of artifact compounds. (AID 1845220). Further: nearly all actives have a fitted effect of over 60% in size. Further: potency means the concentration at half of the fitted maximal effect. The settings on record: purified firefly luciferase, luminescence, 5 min; series mostly up to 54.1 µM. The procedure, abridged:
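Reaction readout was CCD-imaged luminescence, taken 5 min after adding 10 nM purified firefly enzyme to compound-treated wells holding 10 uM luciferin and ATP in pH 7.6 buffer.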

Assay [4] can be described thus: Primary fluorescence-based thiol-reactive (MSTI) qHTS assay for identification of artifact compounds. (AID 1845221). Further: nearly all actives have a fitted effect of over 65% in size. Further: potency means the concentration at half of the fitted maximal effect. The following applies: MSTI thiol-reactivity probe, 1 h; series mostly up to 53.8 µM. The gist of the method: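 Thiol-reactive compounds detected by quenching of 4 uM MSTI fluorescence (525/598 nm) after 1 h room-temperature dark incubation in PBS pH 7.4, 2% DMSO. qHTS titration; percent inhibition Hill-fitted against Acetyl-MSTI/MSTI controls.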

Assay [5] deals with Nanoluciferase (engineered Oplophorus gracilirostris luciferase). The assay can be described thus: Primary Nanoluciferase (NLuc) qHTS assay for identification of artifact compounds. (AID 1845222).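 Further: NLuc secreted into diluted conditioned medium of S16 cells.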 The settings on record: NLuc-conditioned medium, Nano-Glo luminescence, 5 min; series mostly up to 54.1 µM. The procedure, abridged:
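Concentration-response data were obtained by luminescence after 5 min with Nano-Glo substrate at 1:100. The enzyme was diluted S16 NLuc-expressing cell medium, preincubated with compound for 15 min at RT. Curves were fitted with a 4-parameter Hill model.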

Assay [6] in a line: Primary redox qHTS assay for identification of artifact compounds. (AID 1845223). The settings on record: Amplex Red/HRP redox cycling with DTT, fluorescence; series mostly up to 53.8 µM. The gist of the method: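 Amplex Red (25 uM) and HRP (250 mU/mL) in HBSS, with compounds for 15 min, then 250 uM DTT for 30 min, room temperature, dark. Fluorescence 525/598 nm read; normalized to DMSO and 10 uM DA3003; Hill fit.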

Assay [7] is described as follows: Quantitative High-Throughput drug screen in 47 multiple myeloma cell lines against the NCATS MIPE library collection: FR4_PLB cell viability assay (AID 1918924; further: nearly all actives have a fitted effect of over 35% in size; further: potency means the concentration at half of the fitted maximal effect). The following applies: FR4_PLB myeloma cells viability, CellTiter-Glo ATP, 48 h; series mostly up to 45.8 µM. The procedure, abridged: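 CellTiter-Glo luminescence (ATP) after 48 h compound exposure, 37C/5% CO2; 500 cells/well; MIPE 4.0 approved/investigational drugs pinned in; DMSO = 100%, media only = 0% viability.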

Chain of Glutathione peroxidase 1 (Homo sapiens) (P07203 whole entry, looked up): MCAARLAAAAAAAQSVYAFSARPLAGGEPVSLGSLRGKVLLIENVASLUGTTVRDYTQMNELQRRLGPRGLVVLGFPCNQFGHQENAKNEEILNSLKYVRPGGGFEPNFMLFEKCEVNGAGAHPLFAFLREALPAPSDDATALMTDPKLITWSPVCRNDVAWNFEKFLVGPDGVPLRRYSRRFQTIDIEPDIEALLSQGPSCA
Chain of Phospholipid hydroperoxide glutathione peroxidase GPX4 (Homo sapiens) (P36969 whole entry, looked up): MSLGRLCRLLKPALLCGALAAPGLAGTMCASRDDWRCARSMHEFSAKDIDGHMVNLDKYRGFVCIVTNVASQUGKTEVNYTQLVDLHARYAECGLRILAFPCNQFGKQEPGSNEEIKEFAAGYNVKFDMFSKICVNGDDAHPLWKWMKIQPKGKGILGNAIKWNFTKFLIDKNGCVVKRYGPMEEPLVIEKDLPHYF

With `COc1ccc2c(c1)CC[C@@H](CN(C)CC(=O)O)[C@H]2c1ccccc1`, the Potency result in assay [1], in assay [2], in assay [3], in assay [4], in assay [5] and in assay [6] was “inactive” throughout. In assay [7], the Potency was 1050 nM (active).

With `CC(C)(O)CCc1ccc(OCc2cc(-c3cccc(OC(F)F)c3)c3ncccc3c2)cc1`, the Potency entry in assay [1], in assay [2], in assay [4], in assay [5], in assay [6] and in assay [7] was “inactive” in each case. In assay [3], the Potency is 13500 nM (active).

Take `Clc1cccc(-c2nnnn2Cc2cccnc2)c1Cl`: the Potency result in assay [1], in assay [2], in assay [3], in assay [4], in assay [5] and in assay [6] was “inactive” in each case. For the same molecule, in assay [7], the Potency entry is “inactive”.

Regarding `O=C(Cc1ccc(-c2ccc(OCCN3CCOCC3)cc2)cn1)NCc1ccccc1`, the Potency result in assay [1], in assay [2], in assay [3], in assay [4], in assay [5] and in assay [6] was “inactive” each time. The Potency in assay [7] was 9.3 nM (active).

On to `O=C(Nc1ncc(-c2cc(C(F)F)nn2-c2c(Cl)cccc2Cl)s1)C1CC1`, for which the Potency entry in assay [1], in assay [2], in assay [3], in assay [4], in assay [5] and in assay [6] was “inactive” in each case. The Potency in assay [7] was 235 nM (active).

On to `COc1cc2c(Oc3ccc(-c4cnc(Nc5ccc(F)cc5)n(C)c4=O)cc3F)ccnc2cc1OCCCN1CCOCC1`, for which the Potency entry in assay [1], in assay [2], in assay [3], in assay [4] and in assay [5] was “inactive” throughout. Further, the Potency in assay [7] was 14800 nM (active).

Turning to `Cc1[nH]nc2ccc(-c3cncc(OC[C@@H](N)Cc4ccccc4)c3)cc12`, the Potency result in assay [1], in assay [2], in assay [3], in assay [4], in assay [5] and in assay [6] was “inactive” throughout. Also, the Potency in assay [7] was 4180 nM (active).

As for `Cc1ccc(NC(=O)C2(c3ccc4c(c3)OC(F)(F)O4)CC2)nc1-c1cccc(C(=O)O)c1`, the Potency entry in assay [1], in assay [3], in assay [4] and in assay [5] was “inactive” throughout. Moreover, the Potency result in assay [2] is “inactive and 14.1 µM (active)”; in assay [7] it was 46.9 nM (active).

As to `CN(C1CCc2c(c3ccccc3n2CC(=O)O)C1)S(=O)(=O)c1ccc(F)cc1` (stereo not drawn), the Potency entry in assay [1], in assay [2], in assay [3], in assay [5], in assay [6] and in assay [7] was “inactive” in each case. In addition, the Potency in assay [4] was 2.67 µM (active) and 2.12 µM (active).

Turning to `Cc1ccc2nc(NC(=O)CSc3nc4c(c(=O)n3-c3ccccc3)SCC4)sc2c1`, the Potency entry in assay [1], in assay [2], in assay [3], in assay [4], in assay [5] and in assay [6] was “inactive” each time. In addition, the Potency in assay [7] is 5900 nM (active).

Take `CCc1c2c(nc3ccc(O)cc13)-c1cc3c(c(=O)n1C2)COC(=O)[C@]3(O)CC`: the Potency entry in assay [1], in assay [2], in assay [3], in assay [5] and in assay [6] was “inactive” each time.

Consider `Cc1cnc(Nc2ccc(F)cc2Cl)nc1-c1c[nH]c(C(=O)N[C@H](CO)c2cccc(Cl)c2)c1`, for which the Potency result in assay [1], in assay [2], in assay [3], in assay [4] and in assay [5] was “inactive” throughout. The Potency in assay [7] was 29600 nM (active).

On to `C1Cc2[nH]nc(-c3nn[nH]n3)c2C1`, for which the Potency entry in assay [1], in assay [2], in assay [3], in assay [4], in assay [5] and in assay [6] was “inactive” throughout. The Potency result in assay [7] was “inactive”.

For `Nc1cc(C(F)(F)F)c(-c2cc(N3CCOCC3)nc(N3CCOCC3)n2)cn1`, the Potency result in assay [1], in assay [2], in assay [3], in assay [4], in assay [5] and in assay [6] was “inactive” in each case. Besides, the Potency in assay [7] was 148 nM (active).

Regarding `CCCCCN(CCC12CC3CC(CC(C3)C1)C2)C(=O)NCCCc1ccncc1`, the Potency entry in assay [1], in assay [2], in assay [3], in assay [5] and in assay [6] was “inactive” throughout.

With `Cc1ccc(CN2CCNCC2)cc1NC(=O)CNc1ccc(F)c(F)c1`, the Potency entry in assay [1], in assay [2], in assay [3] and in assay [5] was “inactive” each time.

As to `CNC(=O)c1ccc(N2C(=S)N(c3cnc(C#N)c(C(F)(F)F)c3)C(=O)C23CCC3)cc1F`, the Potency result in assay [1], in assay [2], in assay [3], in assay [4], in assay [5] and in assay [6] was “inactive” in each case.
